Experimental findings from PubChem BioAssay (EPA / NIEHS) are described below.

The source made the active and inactive calls. The calls were made as follows: active = hit-call score of the fitted dose curve at least 0.9, where 1 is the maximum; inactive = score below 0.9.

Assay [1] is described as follows: BSK_CASM3C_SRB: Viability Assessment in the BioMAP Diversity Plus: CASM3C Assay (AID 2283050).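 Also: cells exposed to compound for 24 h.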 Conditions: primary human coronary artery smooth muscle cells.
Read-out in assay [2]: Thrombomodulin, THBD (gene 7056)
As to the kind of experiment: BSK_CASM3C_Thrombomodulin: BioMAP Diversity Plus: CASM3C Assay for Thrombomodulin Biomarker Activity (AID 2283051).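 Also: thrombomodulin protein level measured by ELISA 24 h after dosing.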 Conditions: primary human coronary artery smooth muscle cells; actives raise or lower the signal.

Read-out in assay [3]: Tissue Factor, F3 (gene 2152)
As to the kind of experiment: BSK_CASM3C_TissueFactor: BioMAP Diversity Plus: CASM3C Assay for Tissue Factor Biomarker Activity (AID 2283052).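 Also: cell surface tissue factor protein level read by ELISA.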 The note with it: primary human coronary artery smooth muscle cells; actives raise or lower the signal.

Read-out in assay [4]: Urokinase-type plasminogen activator receptor (uPAR), PLAUR (gene 5329)
The assay is described as follows: BSK_CASM3C_uPAR: BioMAP Diversity Plus: CASM3C Assay for Urokinase-type plasminogen activator receptor (uPAR) Biomarker Activity (AID 2283054).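 Also: cell-surface uPAR protein level quantified by ELISA.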 The note with it: primary human coronary artery smooth muscle cells; actives raise or lower the signal.

Read-out in assay [5]: Vascular cell adhesion molecule 1 (VCAM1), VCAM1 (gene 7412)
As to the kind of experiment: BSK_CASM3C_VCAM1: BioMAP Diversity Plus: CASM3C Assay for Vascular cell adhesion molecule 1 (VCAM1) Biomarker Activity (AID 2283055).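 Also: VCAM-1 protein level quantified by ELISA on the cells.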 The note with it: primary human coronary artery smooth muscle cells; actives raise or lower the signal.

Read-out in assay [6]: Collagen III, COL3A1 (gene 1281)
The assay is described as follows: BSK_hDFCGF_CollagenIII: BioMAP Diversity Plus: hDFCGF Assay for Collagen III Biomarker Activity (AID 2283056). Conditions: primary human foreskin fibroblasts; actives raise or lower the signal. The essentials: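 hDFCGF primary human dermal fibroblasts; 24 h chemical exposure; collagen III by ELISA; bidirectional curve fit vs DMSO baseline (gain or loss of signal).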

Read-out in assay [7]: Epidermal growth factor receptor (EGFR), EGFR (gene 1956)
The assay is described as follows: BSK_hDFCGF_EGFR: BioMAP Diversity Plus: hDFCGF Assay for Epidermal growth factor receptor (EGFR) Biomarker Activity (AID 2283057). The note with it: primary human foreskin fibroblasts; actives raise or lower the signal. In outline:
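ELISA readout of EGFR on human dermal fibroblasts (primary foreskin cells), 24 h post-dosing; bidirectional curve fit vs DMSO baseline, gain or loss of signal scored.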

Read-out in assay [8]: Interleukin-8 (IL8), CXCL8 (gene 3576)
The assay is described as follows: BSK_hDFCGF_IL8: BioMAP Diversity Plus: hDFCGF Assay for Interleukin-8 (IL8) Biomarker Activity (AID 2283058). The note with it: primary human foreskin fibroblasts; actives raise or lower the signal. The essentials:
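ELISA read-out of IL-8 from primary human foreskin fibroblast cultures taken 24 h after dosing; values are bidirectional fits relative to DMSO vehicle.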

Assay [9] in a line: BSK_hDFCGF_Proliferation: Cell Proliferation Assessment in the BioMAP Diversity Plus: hDFCGF Assay (AID 2283059).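 Also: curves fitted for both rise and fall of signal versus DMSO baseline.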 Conditions: primary human foreskin fibroblasts. The essentials: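 Total protein read at 560 nm after 0.1% SRB staining of TCA-fixed human skin fibroblasts, […]. Activity is fitted in both directions relative to DMSO as baseline.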
Read-out in assay [10]: Macrophage colony-stimulating factor (MCSF), CSF1 (gene 1435)
The assay is described as follows: BSK_hDFCGF_MCSF: BioMAP Diversity Plus: hDFCGF Assay for Macrophage colony-stimulating factor (MCSF) Biomarker Activity (AID 2283060). Conditions: primary human foreskin fibroblasts; actives raise or lower the signal. The essentials: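 ELISA read-out of M-CSF in human dermal foreskin fibroblast cultures, 24 h after chemical dosing; gain or loss of signal fitted bidirectionally relative to DMSO baseline.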

A short description of assay [11]: BSK_hDFCGF_SRB: Viability Assessment in the BioMAP Diversity Plus: hDFCGF Assay (AID 2283061).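 Also: cells exposed to compound for 24 h before the read.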 Conditions: primary human foreskin fibroblasts. The essentials: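 Primary human foreskin fibroblasts; 24 h post-dose; fixed 10% TCA, stained 0.1% SRB, A560 read; total protein as overt cytotoxicity measure; curves fit bidirectionally vs DMSO control.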
Read-out in assay [12]: TIMP metallopeptidase inhibitor 1 (TIMP1), TIMP1 (gene 7076)
The assay is described as follows: BSK_hDFCGF_TIMP1: BioMAP Diversity Plus: hDFCGF Assay for TIMP metallopeptidase inhibitor 1 (TIMP1) Biomarker Activity (AID 2283062). The note with it: primary human foreskin fibroblasts; actives raise or lower the signal. The essentials: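 ELISA readout of TIMP-1 from human dermal foreskin fibroblast cultures 24 h post-dosing. Curves were fitted in both directions against DMSO baseline, with SRB total-protein staining in parallel cultures as a cytotoxicity check.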

Read-out in assay [13]: Monokine induced gamma interferon (MIG), CXCL9 (gene 4283)
As to the kind of experiment: BSK_hDFCGF_MIG: BioMAP Diversity Plus: hDFCGF Assay for Monokine induced gamma interferon (MIG) Biomarker Activity (AID 2283063). The note with it: primary human foreskin fibroblasts; actives raise or lower the signal. The essentials:
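Fibroblasts (human foreskin, primary) dosed, 24 h, MIG by ELISA; fit bidirectional vs DMSO.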

Read-out in assay [14]: Matrix Metallopeptidase 1 (MMP1), MMP1 (gene 4312)
The assay is described as follows: BSK_hDFCGF_MMP1: BioMAP Diversity Plus: hDFCGF Assay for Matrix Metallopeptidase 1 (MMP1) Biomarker Activity (AID 2283064). Conditions: primary human foreskin fibroblasts; actives raise or lower the signal. In outline: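 ELISA read-out of MMP1 from human foreskin fibroblasts (primary skin cells), 24 h post-dose. Gain or loss of signal was fitted bidirectionally versus DMSO negative control; cytotoxicity was checked by SRB in parallel cultures.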

Read-out in assay [15]: Vascular cell adhesion molecule 1 (VCAM1), VCAM1 (gene 7412)
The assay is described as follows: BSK_hDFCGF_VCAM1: BioMAP Diversity Plus: hDFCGF Assay for Vascular cell adhesion molecule 1 (VCAM1) Biomarker Activity (AID 2283065).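 As to AC50: VCAM-1 protein level quantified by ELISA after 24 h chemical exposure.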 Conditions: primary human foreskin fibroblasts; actives raise or lower the signal. The essentials:
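ELISA read-out of VCAM-1 on human skin fibroblasts, 24 h post-dose; gain or loss of signal fitted bidirectionally against DMSO baseline.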

Read-out in assay [16]: Interferon-gamma inducible Protein 10 (IP10), CXCL10 (gene 3627)
The assay is described as follows: BSK_KF3CT_IP10: BioMAP Diversity Plus: KF3CT Assay for Interferon-gamma inducible Protein 10 (IP10) Biomarker Activity (AID 2283068). The note with it: primary human keratinocytes with fibroblasts; actives raise or lower the signal. The essentials:
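Human keratinocyte plus foreskin fibroblast primary co-culture exposed to test chemical for 24 h; IP-10 measured by ELISA. Concentration-response fitted bidirectionally against DMSO control as baseline.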

Assay [17] is described as follows: BSK_KF3CT_SRB: Viability Assessment in the BioMAP Diversity Plus: KF3CT Assay (AID 2283069).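 Also: total protein by sulforhodamine B staining as a cytotoxicity measure; read 24 h after compound addition.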 Conditions: primary human keratinocytes with fibroblasts. In outline:
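SRB read-out at 560 nm (0.1% stain, TCA-fixed cells) gauges overt cytotoxicity in a human skin keratinocyte–fibroblast co-culture 24 h post-dosing. Signal change was fitted bidirectionally relative to DMSO control.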

As for `CCN(CC)C(=O)SCc1ccc(Cl)cc1`, the result in assay [1], in assay [2], in [3], in assay [4], in [5] and in [6] was inactive. For the same molecule, the result in [7], in [8], in assay [9], in assay [10], in [11] and in assay [12] was inactive. In addition, the outcome in [13], in assay [14], in assay [15], in assay [16] and in assay [17] was inactive.
In the case of `O=C1c2ccccc2C(=O)N1SC(Cl)(Cl)Cl`, the half-maximal activity concentration (AC50) in assay [1] is 29 µM (active); in assay [2], 4.99 µM (active); in assay [4] it was 33.8 µM (active); in assay [9], 29.7 µM (active); in assay [10], 26 µM (active); in assay [11] it was 33.1 µM (active). Further, the AC50 in assay [13] is 18.3 µM (active); in [16], 26.8 µM (active). Also, the result in [3], in assay [6], in assay [7], in assay [8], in [12] and in [14] was inactive. The result in assay [15] and in [17] was inactive.
As to `O=C(O)CCCOc1ccc(Cl)cc1Cl`, the result in assay [1], in assay [2], in [3], in assay [4], in [5] and in assay [6] was inactive. Further, the result in assay [7], in [8], in assay [9], in assay [10], in assay [11] and in assay [12] was inactive. Moreover, the outcome in [13], in [14], in assay [15] and in assay [17] was inactive. Moreover, in assay [16], the AC50 is 23.6 µM (active).
For the molecule `[2H]C1([2H])[n+]2ccccc2-c2cccc[n+]2C1([2H])[2H]`, the result in assay [1], in assay [2], in assay [3], in assay [4], in assay [5] and in assay [7] was inactive. In addition, the result in assay [8], in assay [10], in assay [11], in assay [12], in [13] and in assay [15] was inactive. Besides, in assay [17], the result was inactive. The concentration at half-maximal activity (AC50) in assay [6] was 1.16 µM (active); in [9], 8.95 µM (active); in [14], 3.17 µM (active); in [16] it was 4.43 µM (active).
On to `CCC(C)(NC(=O)c1cc(Cl)c(C)c(Cl)c1)C(=O)CCl` (stereo unspecified), for which the half-maximal activity concentration (AC50) in assay [1] is 23.4 µM (active); in assay [4], 11.5 µM (active); in assay [5], 9.89 µM (active); in [6] it was 11.3 µM (active); in [7], 30.6 µM (active); in [8], 30.9 µM (active). For the same molecule, the AC50 in assay [9] is 4.14 µM (active); in assay [10], 3.56 µM (active); in [11], 7.6 µM (active); in assay [12] it was 34.3 µM (active); in assay [13], 6.77 µM (active); in [14] it was 30.4 µM (active). The AC50 in assay [15] was 5.49 µM (active); in assay [16], 10.8 µM (active); in [17], 31.8 µM (active). The result in [2] and in [3] was inactive.
Consider `O=C(O)COc1ccc(Cl)cc1Cl`, for which the result in [1], in [2], in [3], in assay [4], in assay [5] and in assay [6] was inactive. Moreover, the result in assay [7], in assay [8], in assay [9], in assay [10], in assay [11] and in [12] was inactive. In addition, the outcome in assay [13], in [14], in [15], in assay [16] and in assay [17] was inactive.
